Values without a mark were called inactive.
Test system: Vero E6 infected with SARS-CoV-2
Assay: inhibition of SARS-CoV-2 cytopathic effect; higher = more antiviral protection, active = above 15
Conditions: 48 h

## CC1(N2CCC(n3c([C@@H]4CCCNC4)nc4ccccc43)CC2)CCCCCCC1
1 nM
  inhibition of SARS-CoV-2 cytopathic effect: 0.07%
8.33 nM
  inhibition of SARS-CoV-2 cytopathic effect: 0.4%
100 nM
  inhibition of SARS-CoV-2 cytopathic effect: -0.65%
833.33 nM
  inhibition of SARS-CoV-2 cytopathic effect: -3.36%
10000 nM
  inhibition of SARS-CoV-2 cytopathic effect: 83.5% (active)

## C[C@@H]1O[C@@H](OC[C@H]2O[C@@H](Oc3c(-c4ccc(O)c(O)c4)oc4cc(O)cc(O)c4c3=O)[C@H](O)[C@@H](O)[C@@H]2O)[C@H](O)[C@H](O)[C@H]1O [rutin]
1 nM
  inhibition of SARS-CoV-2 cytopathic effect: 1.54%
8.33 nM
  inhibition of SARS-CoV-2 cytopathic effect: 1.59%
100 nM
  inhibition of SARS-CoV-2 cytopathic effect: 5.75%
833.33 nM
  inhibition of SARS-CoV-2 cytopathic effect: 0.96%
10000 nM
  inhibition of SARS-CoV-2 cytopathic effect: -5.92%

## COc1ccc(CCN(C)CCc2ccc(OC)c(OC)c2)cc1OC
1 nM
  inhibition of SARS-CoV-2 cytopathic effect: 0.34%
8.33 nM
  inhibition of SARS-CoV-2 cytopathic effect: 3.91%
100 nM
  inhibition of SARS-CoV-2 cytopathic effect: 0.58%
833.33 nM
  inhibition of SARS-CoV-2 cytopathic effect: 4.35%
10000 nM
  inhibition of SARS-CoV-2 cytopathic effect: 3.64%

## CS(=O)(=O)N(Cc1ccco1)C[C@@H](O)Cn1c2ccccc2c2ccccc21
1 nM
  inhibition of SARS-CoV-2 cytopathic effect: 3.16%
8.33 nM
  inhibition of SARS-CoV-2 cytopathic effect: 2.61%
100 nM
  inhibition of SARS-CoV-2 cytopathic effect: -0.72%
833.33 nM
  inhibition of SARS-CoV-2 cytopathic effect: 0.77%
10000 nM
  inhibition of SARS-CoV-2 cytopathic effect: 9.76%

## CN(C)[C@@H]1C(O)=C(C(N)=O)C(=O)[C@@]2(O)C(O)=C3C(=O)c4c(O)ccc(Cl)c4[C@@H](O)[C@H]3C[C@@H]12 [demeclocycline]
1 nM
  inhibition of SARS-CoV-2 cytopathic effect: 1.68%
8.33 nM
  inhibition of SARS-CoV-2 cytopathic effect: 1.08%
100 nM
  inhibition of SARS-CoV-2 cytopathic effect: 0.96%
833.33 nM
  inhibition of SARS-CoV-2 cytopathic effect: 1.19%
10000 nM
  inhibition of SARS-CoV-2 cytopathic effect: 2.34%

## Cc1cc(I)ccc1Nc1c(C(=O)NOCC2CC2)cc(F)c(F)c1F
1 nM
  inhibition of SARS-CoV-2 cytopathic effect: 0.41%
8.33 nM
  inhibition of SARS-CoV-2 cytopathic effect: 5.24%
100 nM
  inhibition of SARS-CoV-2 cytopathic effect: 7.71%
833.33 nM
  inhibition of SARS-CoV-2 cytopathic effect: -0.67%
10000 nM
  inhibition of SARS-CoV-2 cytopathic effect: -4.88%

## CNC(=O)[C@H]1O[C@@H](n2cnc3c(NCc4cccc(I)c4)nc(Cl)nc32)[C@H](O)[C@@H]1O
1 nM
  inhibition of SARS-CoV-2 cytopathic effect: 2.28%
8.33 nM
  inhibition of SARS-CoV-2 cytopathic effect: 3.03%
100 nM
  inhibition of SARS-CoV-2 cytopathic effect: 4.18%
833.33 nM
  inhibition of SARS-CoV-2 cytopathic effect: 2.83%
10000 nM
  inhibition of SARS-CoV-2 cytopathic effect: 0.99%

## C/C=C/C[C@@H](C)C(=O)[C@H]1C(=O)N[C@@H](C(C)C)C(=O)N(C)CC(=O)N(C)[C@@H](CC(C)C)C(=O)N[C@@H](C(C)C)C(=O)N(C)[C@@H](CC(C)C)C(=O)N[C@@H](C)C(=O)N[C@H](C)C(=O)N(C)[C@@H](CC(C)C)C(=O)N(C)[C@@H](CC(C)C)C(=O)N(C)[C@@H](C(C)C)C(=O)N1C [valspodar]
1 nM
  inhibition of SARS-CoV-2 cytopathic effect: -5.19%
8.33 nM
  inhibition of SARS-CoV-2 cytopathic effect: -0.88%
100 nM
  inhibition of SARS-CoV-2 cytopathic effect: -1.83%
833.33 nM
  inhibition of SARS-CoV-2 cytopathic effect: 0.22%
10000 nM
  inhibition of SARS-CoV-2 cytopathic effect: 8.33%

## O=C(NCCCCCCNC(=O)ON=C1CCCCC1)ON=C1CCCCC1
1 nM
  inhibition of SARS-CoV-2 cytopathic effect: 2.1%
8.33 nM
  inhibition of SARS-CoV-2 cytopathic effect: 0.56%
100 nM
  inhibition of SARS-CoV-2 cytopathic effect: 1.93%
833.33 nM
  inhibition of SARS-CoV-2 cytopathic effect: 2.74%
10000 nM
  inhibition of SARS-CoV-2 cytopathic effect: 2.7%

## CN(NC(=O)CC(=O)NN(C)C(=S)c1ccccc1)C(=S)c1ccccc1 [elesclomol]
1 nM
  inhibition of SARS-CoV-2 cytopathic effect: 1.66%
8.33 nM
  inhibition of SARS-CoV-2 cytopathic effect: 2.35%
100 nM
  inhibition of SARS-CoV-2 cytopathic effect: 18% (active)
833.33 nM
  inhibition of SARS-CoV-2 cytopathic effect: 19.7% (active)
10000 nM
  inhibition of SARS-CoV-2 cytopathic effect: 36.4% (active)

## Cc1cccc(Oc2nc3c(C)cccn3c(=O)c2/C=C(\C#N)c2nc3ccccc3s2)c1
1 nM
  inhibition of SARS-CoV-2 cytopathic effect: -0.1%
8.33 nM
  inhibition of SARS-CoV-2 cytopathic effect: 1.16%
100 nM
  inhibition of SARS-CoV-2 cytopathic effect: 0.8%
833.33 nM
  inhibition of SARS-CoV-2 cytopathic effect: 3.43%
10000 nM
  inhibition of SARS-CoV-2 cytopathic effect: 0.62%

## CCc1cc(-c2[nH]nc(C)c2-c2ccc3c(c2)OCCO3)c(O)cc1O
1 nM
  inhibition of SARS-CoV-2 cytopathic effect: -2.8%
8.33 nM
  inhibition of SARS-CoV-2 cytopathic effect: -1.99%
100 nM
  inhibition of SARS-CoV-2 cytopathic effect: -0.23%
833.33 nM
  inhibition of SARS-CoV-2 cytopathic effect: -1.82%
10000 nM
  inhibition of SARS-CoV-2 cytopathic effect: -2.59%

## O=C(c1ccc(Cl)o1)N1CC2CNCC2C1 (stereo not given)
1 nM
  inhibition of SARS-CoV-2 cytopathic effect: -0.08%
8.33 nM
  inhibition of SARS-CoV-2 cytopathic effect: 1.51%
100 nM
  inhibition of SARS-CoV-2 cytopathic effect: 2.2%
833.33 nM
  inhibition of SARS-CoV-2 cytopathic effect: 1.83%
10000 nM
  inhibition of SARS-CoV-2 cytopathic effect: 0.93%

## O=C(Nc1ccccc1)OCC(CN1CCCCC1)OC(=O)Nc1ccccc1 (stereo not given) [diperodon]
1 nM
  inhibition of SARS-CoV-2 cytopathic effect: 0.17%
8.33 nM
  inhibition of SARS-CoV-2 cytopathic effect: -0.37%
100 nM
  inhibition of SARS-CoV-2 cytopathic effect: 0.05%
833.33 nM
  inhibition of SARS-CoV-2 cytopathic effect: -2.3%
10000 nM
  inhibition of SARS-CoV-2 cytopathic effect: -5.11%

## COC(=O)N[C@H](C(=O)N1CCC[C@H]1C(=O)Nc1ccc([C@@H]2CC[C@@H](c3ccc(NC(=O)[C@@H]4CCCN4C(=O)[C@@H](NC(=O)OC)C(C)C)cc3)N2c2ccc(C(C)(C)C)cc2)cc1)C(C)C [ombitasvir]
1 nM
  inhibition of SARS-CoV-2 cytopathic effect: -0.82%
8.33 nM
  inhibition of SARS-CoV-2 cytopathic effect: -0.6%
100 nM
  inhibition of SARS-CoV-2 cytopathic effect: -0.7%
833.33 nM
  inhibition of SARS-CoV-2 cytopathic effect: -1.11%
10000 nM
  inhibition of SARS-CoV-2 cytopathic effect: -1.21%

## Cc1nc(N)sc1CCN [amthamine]
1 nM
  inhibition of SARS-CoV-2 cytopathic effect: -1.84%
8.33 nM
  inhibition of SARS-CoV-2 cytopathic effect: -1.83%
100 nM
  inhibition of SARS-CoV-2 cytopathic effect: -2.06%
833.33 nM
  inhibition of SARS-CoV-2 cytopathic effect: 0.97%
10000 nM
  inhibition of SARS-CoV-2 cytopathic effect: 0.76%

## Cc1ncc(CO)c(CO)c1O [pyridoxine]
1 nM
  inhibition of SARS-CoV-2 cytopathic effect: -15.8%
8.33 nM
  inhibition of SARS-CoV-2 cytopathic effect: -9.76%
100 nM
  inhibition of SARS-CoV-2 cytopathic effect: -7.58%
833.33 nM
  inhibition of SARS-CoV-2 cytopathic effect: -12.7%
10000 nM
  inhibition of SARS-CoV-2 cytopathic effect: -14.1%

## CNC(=O)c1cc(Oc2ccc(NC(=O)Nc3cc(C(C)(C)C)nn3-c3ccc4ncccc4c3)c(F)c2)ccn1 [rebastinib]
1 nM
  inhibition of SARS-CoV-2 cytopathic effect: -1.46%
8.33 nM
  inhibition of SARS-CoV-2 cytopathic effect: 0.18%
100 nM
  inhibition of SARS-CoV-2 cytopathic effect: 1.77%
833.33 nM
  inhibition of SARS-CoV-2 cytopathic effect: 5.75%
10000 nM
  inhibition of SARS-CoV-2 cytopathic effect: 8.96%

— the supplement of paper PMC13380429
